# ChEMBL document CHEMBL1961873, “Compounds: GSK PKIS; Assays: Nanosyn kinase panel” (2012)
# What was measured:
# [1] = biological target: Tyrosine-protein kinase Fyn (Homo sapiens) (UniProt P06241); settings: at 1 µM
# [2] = biological target: Tyrosine-protein kinase HCK (Homo sapiens) (UniProt P08631); settings: at 0.1 µM
# [3] = biological target: Tyrosine-protein kinase HCK (Homo sapiens) (UniProt P08631); settings: at 1 µM
# [4] = biological target: Insulin-like growth factor 1 receptor (Homo sapiens) (UniProt P08069); settings: at 0.1 µM
# [5] = biological target: Insulin-like growth factor 1 receptor (Homo sapiens) (UniProt P08069); settings: at 1 µM
# [6] = biological target: Insulin receptor (Homo sapiens) (UniProt P06213); settings: at 0.1 µM
# [7] = biological target: Insulin receptor (Homo sapiens) (UniProt P06213); settings: at 1 µM
# [8] = biological target: Insulin receptor-related protein (Homo sapiens) (UniProt P14616); settings: at 0.1 µM
# [9] = biological target: Insulin receptor-related protein (Homo sapiens) (UniProt P14616); settings: at 1 µM
# [10] = biological target: T1, Tyrosine-protein kinase ITK/TSK (Homo sapiens) (UniProt Q08881); settings: at 0.1 µM
# T1 sequence (whole entry): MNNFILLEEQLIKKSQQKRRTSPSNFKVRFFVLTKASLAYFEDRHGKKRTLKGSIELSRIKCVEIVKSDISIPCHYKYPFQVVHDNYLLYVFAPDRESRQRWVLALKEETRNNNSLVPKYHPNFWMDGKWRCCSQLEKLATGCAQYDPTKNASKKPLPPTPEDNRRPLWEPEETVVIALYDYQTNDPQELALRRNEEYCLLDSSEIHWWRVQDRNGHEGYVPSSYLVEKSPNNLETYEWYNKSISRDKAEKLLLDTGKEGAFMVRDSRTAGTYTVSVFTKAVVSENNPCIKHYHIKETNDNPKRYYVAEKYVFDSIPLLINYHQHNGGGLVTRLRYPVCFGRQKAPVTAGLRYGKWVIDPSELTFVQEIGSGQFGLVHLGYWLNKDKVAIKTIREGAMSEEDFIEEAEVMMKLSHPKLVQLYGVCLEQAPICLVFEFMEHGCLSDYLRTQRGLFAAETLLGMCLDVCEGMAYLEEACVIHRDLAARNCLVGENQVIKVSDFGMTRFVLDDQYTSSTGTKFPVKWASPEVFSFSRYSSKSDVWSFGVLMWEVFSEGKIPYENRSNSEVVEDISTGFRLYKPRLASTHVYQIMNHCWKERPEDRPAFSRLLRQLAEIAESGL
# [11] = biological target: T1, Tyrosine-protein kinase ITK/TSK (Homo sapiens); settings: at 1 µM
# [12] = biological target: Tyrosine-protein kinase JAK1 (Homo sapiens) (UniProt P23458); settings: at 0.1 µM
# [13] = biological target: Tyrosine-protein kinase JAK1 (Homo sapiens) (UniProt P23458); settings: at 1 µM
# [14] = biological target: Tyrosine-protein kinase JAK2 (Homo sapiens) (UniProt O60674); settings: at 0.1 µM
# [15] = biological target: Tyrosine-protein kinase JAK2 (Homo sapiens) (UniProt O60674); settings: at 1 µM
# [16] = biological target: T2, Tyrosine-protein kinase JAK3 (Homo sapiens) (UniProt P52333); settings: at 0.1 µM
# T2 sequence (whole entry): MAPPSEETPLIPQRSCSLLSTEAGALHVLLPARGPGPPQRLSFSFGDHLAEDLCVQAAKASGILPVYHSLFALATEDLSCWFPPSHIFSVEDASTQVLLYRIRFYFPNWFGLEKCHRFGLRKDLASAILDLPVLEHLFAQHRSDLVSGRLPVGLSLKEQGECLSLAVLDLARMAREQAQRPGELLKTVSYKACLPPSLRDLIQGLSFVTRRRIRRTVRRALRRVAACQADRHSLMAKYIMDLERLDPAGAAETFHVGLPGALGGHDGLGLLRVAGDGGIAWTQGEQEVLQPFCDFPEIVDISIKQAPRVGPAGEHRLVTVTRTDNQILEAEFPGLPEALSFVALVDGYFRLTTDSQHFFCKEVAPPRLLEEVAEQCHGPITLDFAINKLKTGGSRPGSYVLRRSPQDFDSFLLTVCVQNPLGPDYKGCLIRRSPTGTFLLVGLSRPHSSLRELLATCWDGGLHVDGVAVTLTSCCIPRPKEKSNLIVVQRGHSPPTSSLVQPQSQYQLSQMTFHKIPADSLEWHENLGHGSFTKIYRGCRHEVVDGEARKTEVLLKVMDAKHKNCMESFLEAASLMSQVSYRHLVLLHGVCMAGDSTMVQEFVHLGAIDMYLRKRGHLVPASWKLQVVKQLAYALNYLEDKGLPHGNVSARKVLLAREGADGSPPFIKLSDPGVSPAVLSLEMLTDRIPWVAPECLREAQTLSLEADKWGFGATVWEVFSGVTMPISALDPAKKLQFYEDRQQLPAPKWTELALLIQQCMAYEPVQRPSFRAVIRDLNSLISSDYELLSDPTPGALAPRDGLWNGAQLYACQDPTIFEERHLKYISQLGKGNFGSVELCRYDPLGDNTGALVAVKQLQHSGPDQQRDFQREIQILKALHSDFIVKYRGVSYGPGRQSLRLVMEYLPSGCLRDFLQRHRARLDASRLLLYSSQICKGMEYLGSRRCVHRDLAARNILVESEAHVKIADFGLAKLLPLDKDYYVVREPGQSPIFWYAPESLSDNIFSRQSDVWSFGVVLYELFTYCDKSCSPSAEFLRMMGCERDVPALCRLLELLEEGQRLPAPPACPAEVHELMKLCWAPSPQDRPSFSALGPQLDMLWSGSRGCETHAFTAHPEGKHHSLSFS
# [17] = biological target: T2, Tyrosine-protein kinase JAK3 (Homo sapiens); settings: at 1 µM
# [18] = biological target: Vascular endothelial growth factor receptor 2 (Homo sapiens) (UniProt P35968); settings: at 0.1 µM
# [19] = biological target: Vascular endothelial growth factor receptor 2 (Homo sapiens) (UniProt P35968); settings: at 1 µM
# [20] = biological target: Mast/stem cell growth factor receptor Kit (Homo sapiens) (UniProt P10721); settings: at 0.1 µM;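 further: values are mean inhibition of KIT, from the GSK PKIS dataset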
# Sequence of Mast/stem cell growth factor receptor Kit (Homo sapiens) (P10721 whole entry): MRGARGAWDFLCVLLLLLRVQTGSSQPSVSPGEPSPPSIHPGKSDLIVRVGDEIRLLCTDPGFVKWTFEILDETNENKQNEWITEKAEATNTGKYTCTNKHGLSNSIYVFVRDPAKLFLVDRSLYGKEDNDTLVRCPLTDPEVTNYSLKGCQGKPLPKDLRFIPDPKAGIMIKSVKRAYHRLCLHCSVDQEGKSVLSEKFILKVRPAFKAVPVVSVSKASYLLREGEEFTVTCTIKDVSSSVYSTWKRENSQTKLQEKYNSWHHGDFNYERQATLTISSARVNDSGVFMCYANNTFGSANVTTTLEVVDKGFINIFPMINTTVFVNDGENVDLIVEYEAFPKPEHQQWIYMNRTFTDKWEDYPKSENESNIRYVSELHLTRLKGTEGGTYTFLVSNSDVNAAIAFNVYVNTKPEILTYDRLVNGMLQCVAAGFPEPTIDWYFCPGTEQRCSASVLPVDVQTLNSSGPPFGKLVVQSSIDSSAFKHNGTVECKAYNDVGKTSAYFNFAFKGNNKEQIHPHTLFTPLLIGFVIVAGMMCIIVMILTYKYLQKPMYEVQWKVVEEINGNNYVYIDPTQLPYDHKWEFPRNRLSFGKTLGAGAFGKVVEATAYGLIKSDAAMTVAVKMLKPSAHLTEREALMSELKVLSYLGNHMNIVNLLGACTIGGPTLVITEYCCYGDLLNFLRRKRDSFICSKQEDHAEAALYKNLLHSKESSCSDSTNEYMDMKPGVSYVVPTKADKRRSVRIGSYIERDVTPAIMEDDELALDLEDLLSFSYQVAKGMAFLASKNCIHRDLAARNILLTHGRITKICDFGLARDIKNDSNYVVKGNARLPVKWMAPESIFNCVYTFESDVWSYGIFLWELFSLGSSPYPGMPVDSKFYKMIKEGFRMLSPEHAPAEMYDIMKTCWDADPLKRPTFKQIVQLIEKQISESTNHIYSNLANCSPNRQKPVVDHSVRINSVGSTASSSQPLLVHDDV
# Sequence of Tyrosine-protein kinase JAK2 (Homo sapiens) (O60674 whole entry): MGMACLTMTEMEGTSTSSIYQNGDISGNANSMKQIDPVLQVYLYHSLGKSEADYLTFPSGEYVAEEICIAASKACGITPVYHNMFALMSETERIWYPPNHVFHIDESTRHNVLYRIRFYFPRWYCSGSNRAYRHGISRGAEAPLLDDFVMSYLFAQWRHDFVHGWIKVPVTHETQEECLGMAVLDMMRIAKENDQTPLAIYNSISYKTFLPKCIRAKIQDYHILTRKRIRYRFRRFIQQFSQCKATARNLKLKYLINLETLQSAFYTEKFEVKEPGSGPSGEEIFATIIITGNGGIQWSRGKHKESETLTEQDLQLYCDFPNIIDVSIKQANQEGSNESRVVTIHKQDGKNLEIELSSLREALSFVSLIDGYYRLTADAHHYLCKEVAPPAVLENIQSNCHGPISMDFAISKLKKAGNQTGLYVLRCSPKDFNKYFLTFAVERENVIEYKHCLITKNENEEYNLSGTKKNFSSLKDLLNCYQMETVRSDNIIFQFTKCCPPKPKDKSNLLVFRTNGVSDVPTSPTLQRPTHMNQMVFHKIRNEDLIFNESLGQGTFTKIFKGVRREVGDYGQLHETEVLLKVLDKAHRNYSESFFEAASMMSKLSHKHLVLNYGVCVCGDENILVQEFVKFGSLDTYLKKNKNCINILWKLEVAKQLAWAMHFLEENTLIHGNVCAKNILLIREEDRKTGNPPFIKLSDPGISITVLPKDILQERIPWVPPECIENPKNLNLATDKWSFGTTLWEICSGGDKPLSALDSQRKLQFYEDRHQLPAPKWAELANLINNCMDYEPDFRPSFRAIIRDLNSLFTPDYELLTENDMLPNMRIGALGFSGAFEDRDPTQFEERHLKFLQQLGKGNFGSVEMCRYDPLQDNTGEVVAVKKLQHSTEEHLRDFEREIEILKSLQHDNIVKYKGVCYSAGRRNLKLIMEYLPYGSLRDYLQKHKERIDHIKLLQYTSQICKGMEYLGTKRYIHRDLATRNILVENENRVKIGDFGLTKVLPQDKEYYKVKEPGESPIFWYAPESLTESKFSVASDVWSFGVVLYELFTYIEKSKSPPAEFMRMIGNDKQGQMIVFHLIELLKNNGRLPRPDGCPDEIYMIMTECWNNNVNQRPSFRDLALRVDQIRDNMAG
# Sequence of Tyrosine-protein kinase HCK (Homo sapiens) (P08631 2-526 limits assumed): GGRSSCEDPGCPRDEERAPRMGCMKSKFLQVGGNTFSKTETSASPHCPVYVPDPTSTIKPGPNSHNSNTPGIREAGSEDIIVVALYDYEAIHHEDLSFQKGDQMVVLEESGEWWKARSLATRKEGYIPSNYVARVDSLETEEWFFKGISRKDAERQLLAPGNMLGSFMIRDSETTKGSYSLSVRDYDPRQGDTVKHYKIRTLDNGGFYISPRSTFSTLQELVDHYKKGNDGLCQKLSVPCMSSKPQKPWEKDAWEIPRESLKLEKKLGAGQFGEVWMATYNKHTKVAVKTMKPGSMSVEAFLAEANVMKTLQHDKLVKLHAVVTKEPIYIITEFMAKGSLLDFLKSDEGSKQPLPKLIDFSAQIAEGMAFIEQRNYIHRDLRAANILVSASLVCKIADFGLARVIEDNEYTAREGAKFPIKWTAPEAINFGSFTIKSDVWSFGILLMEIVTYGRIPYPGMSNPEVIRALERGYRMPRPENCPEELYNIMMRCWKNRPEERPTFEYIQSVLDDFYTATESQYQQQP
# Sequence of Insulin-like growth factor 1 receptor (Homo sapiens) (P08069 31-736 limits assumed): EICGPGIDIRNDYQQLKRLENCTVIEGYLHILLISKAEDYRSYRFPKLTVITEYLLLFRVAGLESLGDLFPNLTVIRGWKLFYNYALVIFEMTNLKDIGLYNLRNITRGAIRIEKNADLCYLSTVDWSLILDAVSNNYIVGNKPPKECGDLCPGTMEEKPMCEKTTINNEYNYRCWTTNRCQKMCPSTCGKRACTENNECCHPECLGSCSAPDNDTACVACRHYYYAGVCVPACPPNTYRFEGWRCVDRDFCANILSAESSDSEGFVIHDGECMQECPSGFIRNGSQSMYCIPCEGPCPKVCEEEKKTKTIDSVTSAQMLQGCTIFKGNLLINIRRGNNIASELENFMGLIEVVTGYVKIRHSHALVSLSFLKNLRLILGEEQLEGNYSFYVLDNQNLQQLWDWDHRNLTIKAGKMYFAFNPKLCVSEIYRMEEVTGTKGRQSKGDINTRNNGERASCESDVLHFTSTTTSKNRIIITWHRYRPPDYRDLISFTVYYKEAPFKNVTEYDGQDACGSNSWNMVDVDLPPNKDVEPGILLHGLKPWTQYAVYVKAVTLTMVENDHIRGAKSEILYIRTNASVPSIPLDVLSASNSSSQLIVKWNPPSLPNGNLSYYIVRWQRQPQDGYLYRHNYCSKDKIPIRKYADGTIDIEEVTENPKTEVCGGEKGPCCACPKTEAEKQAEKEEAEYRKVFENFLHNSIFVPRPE
# Sequence of Insulin-like growth factor 1 receptor (Homo sapiens) (P08069 741-1367 limits assumed): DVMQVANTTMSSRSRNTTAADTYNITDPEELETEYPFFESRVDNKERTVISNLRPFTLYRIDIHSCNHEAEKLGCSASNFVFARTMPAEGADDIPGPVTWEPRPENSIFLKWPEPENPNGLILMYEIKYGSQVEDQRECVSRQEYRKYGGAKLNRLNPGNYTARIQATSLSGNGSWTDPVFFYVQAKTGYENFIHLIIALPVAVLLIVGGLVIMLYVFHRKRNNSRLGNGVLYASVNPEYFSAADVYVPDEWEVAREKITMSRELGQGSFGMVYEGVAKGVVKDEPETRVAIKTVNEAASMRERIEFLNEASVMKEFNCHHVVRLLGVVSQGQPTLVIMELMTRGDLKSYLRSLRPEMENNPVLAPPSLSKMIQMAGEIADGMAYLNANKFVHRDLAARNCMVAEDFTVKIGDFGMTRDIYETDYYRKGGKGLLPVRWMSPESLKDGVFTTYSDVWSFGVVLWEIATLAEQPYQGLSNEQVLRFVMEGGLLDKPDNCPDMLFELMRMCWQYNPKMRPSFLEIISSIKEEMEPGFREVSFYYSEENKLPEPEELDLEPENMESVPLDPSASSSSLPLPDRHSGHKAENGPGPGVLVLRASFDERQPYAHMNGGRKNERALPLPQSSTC
# Sequence of Tyrosine-protein kinase Fyn (Homo sapiens) (P06241 2-537 limits assumed): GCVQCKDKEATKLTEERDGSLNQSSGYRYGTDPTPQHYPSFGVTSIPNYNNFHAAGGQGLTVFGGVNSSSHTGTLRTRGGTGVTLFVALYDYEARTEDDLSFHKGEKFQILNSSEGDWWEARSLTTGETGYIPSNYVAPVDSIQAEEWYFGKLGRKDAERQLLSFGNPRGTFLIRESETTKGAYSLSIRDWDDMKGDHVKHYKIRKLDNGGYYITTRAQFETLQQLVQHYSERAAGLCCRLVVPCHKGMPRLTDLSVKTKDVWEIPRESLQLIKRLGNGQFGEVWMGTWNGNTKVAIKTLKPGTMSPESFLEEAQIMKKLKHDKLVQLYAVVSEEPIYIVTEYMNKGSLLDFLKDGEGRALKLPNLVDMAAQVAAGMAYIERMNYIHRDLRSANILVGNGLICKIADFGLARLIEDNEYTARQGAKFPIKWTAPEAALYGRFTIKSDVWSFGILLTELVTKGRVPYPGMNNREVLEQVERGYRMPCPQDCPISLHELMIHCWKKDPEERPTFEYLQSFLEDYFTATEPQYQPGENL
Structure (SMILES),inhibition [1],inhibition [2],inhibition [3],inhibition [4],inhibition [5],inhibition [6],inhibition [7],inhibition [8],inhibition [9],inhibition [10],inhibition [11],inhibition [12],inhibition [13],inhibition [14],inhibition [15],inhibition [16],inhibition [17],inhibition [18],inhibition [19],inhibition [20]
COc1cc(/C=N/Nc2ncnc3c2cnn3C(C)C)ccc1O,40.2%,7.16%,32.6%,9.1%,7.79%,2.75%,2.59%,-1.25%,2.79%,1.18%,5%,2.44%,14.2%,0.62%,0.55%,0.75%,3.25%,4.03%,19.8%,8.94%
c1ccc(Nc2ncc(-c3ccccc3)o2)cc1,15.1%,6.83%,13.3%,7.16%,5.2%,4.8%,6.98%,2.31%,2.61%,0.38%,1.67%,8.4%,8.08%,1.08%,1.6%,-1.29%,-1.89%,4.68%,19.8%,30.9%
Cc1ccc2c(-c3ccnc(Nc4cccc(C(F)(F)F)c4)n3)c(-c3ccccc3)nn2n1,61%,11.3%,45.1%,2.54%,4.76%,8.09%,24.8%,2.33%,6.16%,1.33%,1.69%,6.27%,4.74%,1.01%,2.03%,-1.71%,-2.26%,17.7%,69.3%,9.72%
O=C1Nc2ccc(-c3cccnc3)cc2C1=Cc1cc(Br)c(O)c(Br)c1,10.5%,3.63%,11.1%,3.8%,4.14%,3.63%,0.1%,4.28%,2.51%,1.58%,2.67%,2.38%,1.97%,1.07%,3.68%,-1.1%,15.8%,4.5%,10.1%,3.48%
COc1cc(Nc2nccc(-c3cnn4ncccc34)n2)cc(OC)c1,40.3%,5.71%,32.8%,13.8%,65.4%,12.3%,70%,3.56%,22.1%,0.74%,11.8%,4.49%,22.9%,1.89%,36.4%,7.71%,60.5%,14.8%,63.8%,96.2%
NS(=O)(=O)c1ccc(Nc2cc(-c3cccc(O)c3)n[nH]2)cc1,2.45%,5.06%,11.7%,5.98%,5.23%,3.33%,3.4%,6.28%,2.76%,2.78%,4.07%,4.66%,7.23%,1.41%,1.95%,-1.44%,1.25%,9.9%,19.2%,33.2%
